Data from PubChem BioAssay (EPA / NIEHS).
Calls of active or inactive are those of the source. Rule for the calls: active = hit-call score of the fitted dose curve at least 0.9, where 1 is the maximum; inactive = score below 0.9.

Experiments:
[1] = BSK_3C_SRB: Viability Assessment in the BioMAP Diversity Plus: 3C Assay (AID 2283023); conditions: primary human endothelial cells (HUVEC);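 note: fitted both ways against DMSO so a hit may be signal rise or drop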
Outline: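 Primary human umbilical vein endothelial cells in the 3C system were read 24 h after compound dosing. Total protein was stained with 0.1% sulforhodamine B after 10% TCA fixation and read at 560 nm, with bidirectional fitting against DMSO as baseline.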

[2] = read-out: Matrix Metallopeptidase 1 (MMP1), MMP1 (gene 4312); experiment: BSK_BE3C_MMP1: BioMAP Diversity Plus: BE3C Assay for Matrix Metallopeptidase 1 (MMP1) Biomarker Activity (AID 2283024); conditions: primary human bronchial epithelial cells; actives raise or lower the signal
Outline: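 ELISA measurement of MMP-1 after 24 h compound exposure of primary human bronchial epithelial cells. Changes in either direction fitted relative to DMSO; parallel SRB staining checked overt cytotoxicity.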

[3] = BSK_3C_Vis: BioMAP Diversity Plus: 3C Assay for Morphology Visualization (AID 2283025); conditions: primary human endothelial cells (HUVEC);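 note: fitted both ways so gain or loss versus DMSO counts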;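 for AC50: light microscopy image of cell morphology used as background control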
Outline: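 Light-microscopy visualization of HUVEC cultures at 24 h post-treatment, with DMSO as baseline for bidirectional fitting.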

[4] = read-out: Pselectin, SELP (gene 6403); experiment: BSK_4H_Pselectin: BioMAP Diversity Plus: 4H Assay for Pselectin Biomarker Activity (AID 2283026); conditions: primary human endothelial cells (HUVEC); actives raise or lower the signal
Outline: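 ELISA of surface P-selectin on HUVEC, 24 h after dosing, with parallel SRB staining (0.1% after 10% TCA fixation, 560 nm) for overt cytotoxicity. Activity fitted in both directions relative to DMSO.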

[5] = BSK_4H_SRB: Viability Assessment in the BioMAP Diversity Plus: 4H Assay (AID 2283027); conditions: primary human endothelial cells (HUVEC);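 note: cells exposed to compound for 24 h before staining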;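 for AC50: curves fitted both ways versus DMSO so AC50 may be loss or gain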
Outline: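 Cytotoxicity readout: sulforhodamine B (0.1%) staining of total protein after 10% TCA fixation, measured at 560 nm in human umbilical vein endothelium at 24 h. DMSO set the baseline; fitting was bidirectional.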

[6] = BSK_BE3C_SRB: Viability Assessment in the BioMAP Diversity Plus: BE3C Assay (AID 2283028); conditions: primary human bronchial epithelial cells
Outline: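 Human primary bronchial epithelial cells were exposed to test chemicals for 24 h. Total protein in parallel cultures was then measured by staining with 0.1% sulforhodamine B after 10% TCA fixation, with absorbance read at 560 nm. Activity was fitted bidirectionally against DMSO.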

[7] = read-out: Thrombomodulin, THBD (gene 7056); experiment: BSK_3C_Thrombomodulin: BioMAP Diversity Plus: 3C Assay for Thrombomodulin Biomarker Activity (AID 2283029); conditions: primary human endothelial cells (HUVEC); actives raise or lower the signal
Outline: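 ELISA measurement of thrombomodulin on HUVEC surface 24 h after chemical dosing; activity fitted in both directions relative to DMSO vehicle.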

[8] = read-out: Urokinase-type plasminogen activator receptor (uPAR), PLAUR (gene 5329); experiment: BSK_4H_uPAR: BioMAP Diversity Plus: 4H Assay for Urokinase-type plasminogen activator receptor (uPAR) Biomarker Activity (AID 2283030); conditions: primary human endothelial cells (HUVEC); actives raise or lower the signal
Outline: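 Primary human umbilical vein endothelial cells were exposed to chemical for 24 h before cell-surface uPAR was quantified by ELISA. Activity was fitted bidirectionally against the DMSO negative control baseline.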

[9] = read-out: Human Leukocyte Antigen - DR isotype (HLADR), HLA-DRA (gene 3122); experiment: BSK_BE3C_HLADR: BioMAP Diversity Plus: BE3C Assay for Human Leukocyte Antigen - DR isotype (HLADR) Biomarker Activity (AID 2283032); conditions: primary human bronchial epithelial cells; actives raise or lower the signal
Outline: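 Cell-surface HLA-DR ELISA readout at 24 h after dosing in the BE3C primary human lung bronchial epithelial system; gain or loss of signal against DMSO, with parallel sulforhodamine B staining of total protein for overt cytotoxicity.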

[10] = read-out: Vascular cell adhesion molecule 1 (VCAM1), VCAM1 (gene 7412); experiment: BSK_4H_VCAM1: BioMAP Diversity Plus: 4H Assay for Vascular cell adhesion molecule 1 (VCAM1) Biomarker Activity (AID 2283033); conditions: primary human endothelial cells (HUVEC); actives raise or lower the signal
Outline: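 VCAM-1 ELISA read 24 h after chemical dosing of HUVEC in the BioMAP 4H system, with gain or loss of signal fitted relative to DMSO. Parallel SRB staining (560 nm) checked overt cytotoxicity.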

[11] = read-out: Interferon-gamma inducible Protein 10 (IP10), CXCL10 (gene 3627); experiment: BSK_BE3C_IP10: BioMAP Diversity Plus: BE3C Assay for Interferon-gamma inducible Protein 10 (IP10) Biomarker Activity (AID 2283034); conditions: primary human bronchial epithelial cells; actives raise or lower the signal
Outline: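 IP-10 quantified by ELISA in human primary bronchial epithelial cell cultures at 24 hours post-dosing. Gain or loss of signal fitted relative to DMSO; parallel SRB staining assessed overt cytotoxicity.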

[12] = read-out: Monokine induced gamma interferon (MIG), CXCL9 (gene 4283); experiment: BSK_BE3C_MIG: BioMAP Diversity Plus: BE3C Assay for Monokine induced gamma interferon (MIG) Biomarker Activity (AID 2283035); conditions: primary human bronchial epithelial cells; actives raise or lower the signal
Outline: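 hu bronchial epithelial 1° cells, 24 h cpd; MIG by ELISA; bidirectional fit, DMSO = baseline.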

[13] = read-out: Transforming growth factor beta 1 (TGFb1), TGFB1 (gene 7040); experiment: BSK_BE3C_TGFb1: BioMAP Diversity Plus: BE3C Assay for Transforming growth factor beta 1 (TGFb1) Biomarker Activity (AID 2283036;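 note: TGF-b1 protein level measured by ELISA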); conditions: primary human bronchial epithelial cells; actives raise or lower the signal
Outline: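 ELISA readout of TGF-b1 from human lung bronchial epithelial primary cells, taken 24 h post-treatment. Gain or loss of signal fitted relative to DMSO baseline, with parallel SRB staining for overt cytotoxicity.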

[14] = read-out: Plasminogen activator inhibitor-1 (PAI1), SERPINE1 (gene 5054); experiment: BSK_BE3C_PAI1: BioMAP Diversity Plus: BE3C Assay for Plasminogen activator inhibitor-1 (PAI1) Biomarker Activity (AID 2283037); conditions: primary human bronchial epithelial cells; actives raise or lower the signal
Outline: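 PAI-1 was measured by ELISA in human primary bronchial epithelial cultures 24 h after chemical dosing, with cytotoxicity checked by SRB total-protein staining in parallel cultures. Activity was fitted in both directions relative to DMSO.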

[15] = read-out: urokinase plasminogen activator (uPA), PLAU (gene 5328); experiment: BSK_BE3C_uPA: BioMAP Diversity Plus: BE3C Assay for urokinase plasminogen activator (uPA) Biomarker Activity (AID 2283038); conditions: primary human bronchial epithelial cells; actives raise or lower the signal;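 note: uPA protein level quantified by ELISA in cell cultures; uPA read one day after compound addition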
Outline: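 Human primary bronchial epithelial cells were exposed to chemical for 24 h, then uPA levels were measured by ELISA. Responses were fitted bidirectionally against DMSO as negative control and baseline. Parallel SRB staining of total protein gauged overt cytotoxicity.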

[16] = read-out: Urokinase-type plasminogen activator receptor (uPAR), PLAUR (gene 5329); experiment: BSK_BE3C_uPAR: BioMAP Diversity Plus: BE3C Assay for Urokinase-type plasminogen activator receptor (uPAR) Biomarker Activity (AID 2283039); conditions: primary human bronchial epithelial cells; actives raise or lower the signal;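 note: cells exposed to compound for one day before measurement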
Outline: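 uPAR levels were measured by ELISA after 24 h compound treatment of primary human bronchial epithelial cells, fitted in both directions relative to DMSO. Parallel SRB staining served as the cytotoxicity read-out.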

[17] = read-out: Interleukin-6 (IL6), IL6 (gene 3569); experiment: BSK_CASM3C_IL6: BioMAP Diversity Plus: CASM3C Assay for Interleukin-6 (IL6) Biomarker Activity for (AID 2283040); conditions: primary human coronary artery smooth muscle cells; actives raise or lower the signal
[18] = read-out: Tissue plasminogen activator (tPA), PLAT (gene 5327); experiment: BSK_BE3C_tPA: BioMAP Diversity Plus: BE3C Assay for Tissue plasminogen activator (tPA) Biomarker Activity (AID 2283041); conditions: primary human bronchial epithelial cells; actives raise or lower the signal;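 note: tPA level quantified by ELISA one day after compound addition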
Outline: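 tPA measured by ELISA 24 h after dosing human primary bronchial epithelial cells (BE3C system). Changes in either direction were fitted against DMSO. Parallel cultures were stained with SRB to flag overt cytotoxicity.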

[19] = read-out: Interleukin-8 (IL8), CXCL8 (gene 3576); experiment: BSK_CASM3C_IL8: BioMAP Diversity Plus: CASM3C Assay for Interleukin-8 (IL8) Biomarker Activity (AID 2283042); conditions: primary human coronary artery smooth muscle cells; actives raise or lower the signal;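 note: IL-8 protein level quantified by ELISA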
[20] = read-out: Vascular endothelial growth factor receptor 2 (Homo sapiens) (UniProt P35968); experiment: BSK_4H_VEGFRII: BioMAP Diversity Plus: 4H Assay for Vascular endothelial growth factor receptor 2 (VEGFR2) Biomarker Activity (AID 2283031); conditions: primary human endothelial cells (HUVEC); actives raise or lower the signal
Outline: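 Primary human umbilical vein endothelial cells in the BioMAP 4H system were dosed with test chemical, and 24 h later VEGFRII was measured by ELISA. Activity was fitted bidirectionally against DMSO as negative control and baseline.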

Measured: AC50

O=C(NS(=O)(=O)/C=C/c1cccs1)c1ccc(F)cc1Br
active: [2] 1.31 µM | [11] 32.6 µM
not listed: [20]
inactive: all other assays above

C#CC(O)C(CC)CCCC (stereo unspecified)
not listed: [15]
inactive: all other assays above

CC(N)=O
not listed: [20]
inactive: all other assays above

CCCCCCCCCCCCCCCCO
not listed: [15] | [20]
inactive: all other assays above

C/C=C/C=C/C(=O)O
not listed: [15] | [20]
inactive: all other assays above

CCCCC(CC)COP(=O)(OCC(CC)CCCC)OCC(CC)CCCC (stereo unspecified)
active: [1] 20 µM | [3] 13.7 µM | [4] 12.2 µM | [5] 20 µM | [8] 20 µM | [10] 6.21 µM
not listed: [20]
inactive: all other assays above

CC(=O)CC(c1ccccc1)c1c(O)c2ccccc2oc1=O (stereo unspecified)
not listed: [2]
inactive: all other assays above

CC(C)(O)c1ccc(CNC(=O)c2cccnc2Oc2ccc(F)cc2)cc1
not listed: [2]
inactive: all other assays above

OCC(CO)n1cnc(-c2ccc(F)cc2)c1-c1ccnc(Oc2ccccc2)n1
active: [2] 0.594 µM | [7] 2.28 µM | [14] 1.29 µM | [17] 0.654 µM
not listed: [15] | [20]
inactive: all other assays above

O=[Si]=O
not listed: [15] | [20]
inactive: all other assays above

CC(=O)[C@@]1(O)CC[C@H]2[C@@H]3CCC4=CC(=O)CC[C@]4(C)[C@H]3CC[C@@]21C
active: [2] 8.47 µM | [8] 26.6 µM | [17] 29.5 µM
not listed: [6] | [15]
inactive: all other assays above

O=C1c2c(O)cccc2Cc2cccc(O)c21
active: [1] 20 µM | [3] 39 µM | [5] 20 µM
not listed: [2]
inactive: all other assays above

CC(=O)O
not listed: [20]
inactive: all other assays above

Cc1occc(=O)c1O
not listed: [2]
inactive: all other assays above
